According to PubChem BioAssay (EPA / NIEHS):
Records with an inconclusive call do not appear. Active and inactive are the calls of the source. How the source made its calls, unless noted: active means hit-call score of the fitted dose curve at least 0.9, where 1 is the maximum; inactive means score below 0.9.

Key:
[1] = target: Nuclear respiratory factor 1 (Homo sapiens) (UniProt Q16656); assay: ATG_NRF1_CIS: Attagene CIS-FACTORIAL HepG2 Assay for human Nuclear Respiratory Factor 1 (NRF1) Orphan Gene (AID 2282987); details: HepG2 NRF1 cis-element reporter, Attagene multiplex; actives raise or lower the signal
Nuclear respiratory factor 1 (Homo sapiens), sequence (Q16656 whole entry, looked up): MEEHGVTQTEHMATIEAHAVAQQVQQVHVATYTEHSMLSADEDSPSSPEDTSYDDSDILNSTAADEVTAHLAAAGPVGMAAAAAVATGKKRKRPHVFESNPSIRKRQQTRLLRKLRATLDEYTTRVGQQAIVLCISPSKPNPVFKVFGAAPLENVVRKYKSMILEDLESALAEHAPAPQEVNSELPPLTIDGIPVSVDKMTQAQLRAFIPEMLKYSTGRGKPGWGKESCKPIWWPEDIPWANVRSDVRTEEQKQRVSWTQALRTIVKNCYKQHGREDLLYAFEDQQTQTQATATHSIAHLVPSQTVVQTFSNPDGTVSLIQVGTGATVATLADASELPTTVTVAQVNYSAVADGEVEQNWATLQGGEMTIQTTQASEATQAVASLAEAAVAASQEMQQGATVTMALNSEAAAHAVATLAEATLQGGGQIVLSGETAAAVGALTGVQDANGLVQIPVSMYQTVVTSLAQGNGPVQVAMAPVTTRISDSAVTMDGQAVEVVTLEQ
Outline: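 Endogenous NRF1-driven reporter transcription in transfected HepG2 cells after 24 h treatment. Readout: RT-PCR products, 6-FAM labelled and resolved by capillary electrophoresis; changes fitted both directions relative to DMSO.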

[2] = target: Myc proto-oncogene protein (Homo sapiens) (UniProt P01106); assay: ATG_Myc_CIS: Attagene CIS-FACTORIAL HepG2 Assay for human Myelocytomatosis (Myc) Proto-Oncogene Transcription Factor (AID 2282990); details: HepG2, Attagene cis-reporter transcription factor activity; actives raise or lower the signal
Myc proto-oncogene protein (Homo sapiens), sequence (P01106 whole entry, looked up, the tested form may be a part): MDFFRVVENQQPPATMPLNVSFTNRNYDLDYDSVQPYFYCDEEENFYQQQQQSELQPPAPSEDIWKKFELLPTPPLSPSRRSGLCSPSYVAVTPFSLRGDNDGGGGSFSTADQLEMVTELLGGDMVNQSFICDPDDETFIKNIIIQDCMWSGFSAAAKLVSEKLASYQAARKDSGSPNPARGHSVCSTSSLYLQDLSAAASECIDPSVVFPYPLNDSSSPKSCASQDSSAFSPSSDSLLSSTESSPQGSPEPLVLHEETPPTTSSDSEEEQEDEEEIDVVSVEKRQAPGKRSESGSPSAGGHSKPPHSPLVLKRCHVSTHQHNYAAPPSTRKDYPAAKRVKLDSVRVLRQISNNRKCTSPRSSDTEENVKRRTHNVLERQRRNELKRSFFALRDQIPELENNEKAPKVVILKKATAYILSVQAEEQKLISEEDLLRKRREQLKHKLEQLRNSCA
Outline: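 Read-out: fluorescent reporter mRNA fragments resolved by capillary electrophoresis after RT-PCR. Human HepG2 liver cells carried transfected cis-element reporter units and were dosed for 24 h. Gain or loss of signal fitted relative to DMSO baseline.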

[3] = ATG_NF_kB_CIS: Attagene CIS-FACTORIAL HepG2 Assay for human Nuclear Factor Kappa B (NF-kB) (AID 2282991); details: HepG2 Attagene cis-factorial NF-kB reporter mRNA; actives raise or lower the signal
Outline: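 Readout is reporter transcript level, gain or loss versus DMSO, measured 24 h post-dose via RT-PCR, fluorescent labelling and capillary electrophoresis. Human HepG2 liver cells carried transiently transfected CIS reporter constructs reflecting endogenous factors.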

[4] = ATG_NRF2_ARE_CIS: Attagene CIS-FACTORIAL HepG2 Assay for human Nuclear Factor Erythroid 2 Related Factor 2 (NFR2) response to Antioxidant Response Elements (ARE) (AID 2282992); details: HepG2 Attagene ARE/NRF2 reporter, transcription factor activity; actives raise or lower the signal
Outline: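 Endogenous transcription factor activity read out as reporter transcript levels (RT-PCR plus capillary electrophoresis, fluorescence) in transiently transfected HepG2 cells. Measured at 24 h after dosing; gain or loss of signal fitted versus DMSO.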

[5] = ATG_Oct_MLP_CIS: Attagene CIS-FACTORIAL HepG2 Assay for human Octamer-Binding Transcription Factor (Oct) (AID 2282993); details: HepG2 Attagene cis-factorial Oct reporter, mRNA; actives raise or lower the signal
Outline: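 Transient MRTU transfection of HepG2 → 24 h compound treatment → RNA isolation, reverse transcription, PCR → 6-FAM primer extension, HpaI digest → capillary electrophoresis. Activity fitted both directions against DMSO.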

[6] = target: Cellular tumor antigen p53 (Homo sapiens) (UniProt P04637); assay: ATG_p53_CIS: Attagene CIS-FACTORIAL HepG2 Assay for human p53 Transcription Factor (AID 2282994); details: HepG2 p53 cis-element reporter, Attagene mRNA; actives raise or lower the signal
Cellular tumor antigen p53 (Homo sapiens), sequence (P04637 whole entry, looked up): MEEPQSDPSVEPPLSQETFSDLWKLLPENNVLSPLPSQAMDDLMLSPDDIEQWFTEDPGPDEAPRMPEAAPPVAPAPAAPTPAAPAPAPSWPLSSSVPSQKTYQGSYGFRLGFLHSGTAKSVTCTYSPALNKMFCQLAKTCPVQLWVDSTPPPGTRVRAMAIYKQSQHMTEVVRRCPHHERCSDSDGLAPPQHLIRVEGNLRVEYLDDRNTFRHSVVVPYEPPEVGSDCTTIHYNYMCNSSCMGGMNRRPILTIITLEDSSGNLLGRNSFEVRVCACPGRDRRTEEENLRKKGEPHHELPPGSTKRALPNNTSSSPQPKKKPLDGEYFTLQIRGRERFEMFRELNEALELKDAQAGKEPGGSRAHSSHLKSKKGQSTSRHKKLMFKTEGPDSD
Outline: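 Endogenous p53 activity read in transiently transfected HepG2 from a cis-element-driven reporter transcript after 24 h exposure. RNA reverse-transcribed, PCR-amplified, fluorescently labelled and sized by capillary electrophoresis; gain or loss fitted against DMSO baseline.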

[7] = target: human Peroxisome Proliferator-activated Receptor delta (PPARd), PPARD (gene 5467) (UniProt Q03181); assay: ATG_PPARd_TRANS: Attagene TRANS-FACTORIAL HepG2 Assay for human Peroxisome Proliferator-activated Receptor delta (PPARd) (AID 2283002; active means hit-call score of the fitted dose curve at least 0.9, where 1 is the maximum)
human Peroxisome Proliferator-activated Receptor delta (PPARd), PPARD (gene 5467), sequence (Q03181 whole entry, looked up, the tested form may be a part): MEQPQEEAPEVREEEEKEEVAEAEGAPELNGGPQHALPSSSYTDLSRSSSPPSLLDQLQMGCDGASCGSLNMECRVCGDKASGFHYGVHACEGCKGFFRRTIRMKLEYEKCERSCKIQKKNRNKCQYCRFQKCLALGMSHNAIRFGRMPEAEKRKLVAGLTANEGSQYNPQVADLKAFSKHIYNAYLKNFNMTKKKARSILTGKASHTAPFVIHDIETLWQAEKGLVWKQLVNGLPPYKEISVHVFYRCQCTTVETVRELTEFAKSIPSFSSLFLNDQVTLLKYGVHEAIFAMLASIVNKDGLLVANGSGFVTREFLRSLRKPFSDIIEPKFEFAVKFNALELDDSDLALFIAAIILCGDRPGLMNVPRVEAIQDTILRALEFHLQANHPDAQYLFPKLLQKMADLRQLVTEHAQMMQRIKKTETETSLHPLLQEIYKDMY
Outline: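 Read-out: reporter mRNA induction, quantified by fluorescent RT-PCR products resolved by capillary electrophoresis. Human HepG2 liver cells carried transiently transfected Gal4-UAS reporter constructs with chimeric NR-Gal4 fusions. Cells were dosed for 24 h; DMSO served as baseline.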

[8] = target: Peroxisome proliferator-activated receptor gamma (Homo sapiens) (UniProt P37231); assay: ATG_PPARg_TRANS: Attagene TRANS-FACTORIAL HepG2 Assay for human Peroxisome Proliferator-activated Receptor-gamma (PPARg) (AID 2283007; active means hit-call score of the fitted dose curve at least 0.9, where 1 is the maximum)
Peroxisome proliferator-activated receptor gamma (Homo sapiens), sequence (P37231 whole entry, looked up, the tested form may be a part): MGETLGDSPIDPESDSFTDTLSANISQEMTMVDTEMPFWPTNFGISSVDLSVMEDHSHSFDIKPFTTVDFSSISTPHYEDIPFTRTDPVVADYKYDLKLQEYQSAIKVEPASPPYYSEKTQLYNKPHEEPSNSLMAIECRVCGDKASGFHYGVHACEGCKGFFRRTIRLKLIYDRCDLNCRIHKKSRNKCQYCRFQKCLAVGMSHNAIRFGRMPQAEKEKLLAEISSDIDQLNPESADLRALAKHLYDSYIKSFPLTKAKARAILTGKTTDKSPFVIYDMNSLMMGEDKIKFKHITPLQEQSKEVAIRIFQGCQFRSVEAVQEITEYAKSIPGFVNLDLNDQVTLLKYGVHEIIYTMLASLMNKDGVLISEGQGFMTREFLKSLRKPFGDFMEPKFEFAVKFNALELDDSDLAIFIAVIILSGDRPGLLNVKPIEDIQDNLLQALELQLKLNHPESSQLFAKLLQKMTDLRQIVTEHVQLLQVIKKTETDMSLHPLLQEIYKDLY
Outline: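 After 24 h of chemical exposure, transfected HepG2 cells carrying PPARγ-Gal4 chimera reporter constructs are lysed for RNA. Reporter transcripts are measured by RT-PCR and capillary electrophoresis with fluorescent labelling, and gain of signal is fitted versus DMSO.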

[9] = target: Nuclear receptor subfamily 1 group I member 2 (Homo sapiens) (UniProt O75469); assay: ATG_PXR_TRANS: Attagene TRANS-FACTORIAL HepG2 Assay for human Pregnane X Receptor (PXR) (AID 2283008; active means hit-call score of the fitted dose curve at least 0.9, where 1 is the maximum)
Nuclear receptor subfamily 1 group I member 2 (Homo sapiens), sequence (O75469 whole entry, looked up, the tested form may be a part): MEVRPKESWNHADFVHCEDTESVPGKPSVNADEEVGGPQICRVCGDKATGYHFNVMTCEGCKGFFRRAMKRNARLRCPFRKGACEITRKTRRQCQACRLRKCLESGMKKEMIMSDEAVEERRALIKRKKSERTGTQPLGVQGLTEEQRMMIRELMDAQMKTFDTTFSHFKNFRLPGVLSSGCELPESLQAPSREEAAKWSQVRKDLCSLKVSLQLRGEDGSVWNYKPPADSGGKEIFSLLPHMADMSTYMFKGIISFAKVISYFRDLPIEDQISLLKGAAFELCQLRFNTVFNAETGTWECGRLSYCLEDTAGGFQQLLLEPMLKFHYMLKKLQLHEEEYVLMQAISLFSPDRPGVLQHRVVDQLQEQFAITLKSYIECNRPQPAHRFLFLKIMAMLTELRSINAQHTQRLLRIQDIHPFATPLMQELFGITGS
Outline: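 Transactivation by exogenous PXR–GAL4 fusion measured as reporter transcript induction after 24 h compound treatment of transfected human HepG2 cells. Read-out via RT-PCR and capillary electrophoresis of labelled fragments, fitted upward relative to DMSO.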

[10] = target: human Retinoic Acid Receptor gamma (RARg), RARG (gene 5916) (UniProt P13631); assay: ATG_RARg_TRANS: Attagene TRANS-FACTORIAL HepG2 Assay for human Retinoic Acid Receptor gamma (RARg) (AID 2283009; active means hit-call score of the fitted dose curve at least 0.9, where 1 is the maximum)
human Retinoic Acid Receptor gamma (RARg), RARG (gene 5916), sequence (P13631 whole entry, looked up, the tested form may be a part): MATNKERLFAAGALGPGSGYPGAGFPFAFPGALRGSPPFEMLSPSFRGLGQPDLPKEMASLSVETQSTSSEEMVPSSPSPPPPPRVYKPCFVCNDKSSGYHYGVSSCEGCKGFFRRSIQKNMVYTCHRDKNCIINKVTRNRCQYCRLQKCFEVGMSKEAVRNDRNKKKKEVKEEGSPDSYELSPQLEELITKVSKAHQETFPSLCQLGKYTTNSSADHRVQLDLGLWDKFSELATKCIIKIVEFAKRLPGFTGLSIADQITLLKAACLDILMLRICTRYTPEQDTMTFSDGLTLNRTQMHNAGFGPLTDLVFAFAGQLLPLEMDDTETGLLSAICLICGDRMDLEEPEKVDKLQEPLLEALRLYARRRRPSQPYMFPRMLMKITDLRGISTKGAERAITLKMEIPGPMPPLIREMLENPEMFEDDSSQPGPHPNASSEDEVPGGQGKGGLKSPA
Outline: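 TRANS format measured activity of exogenous NR-GAL4 fusion (RARg) in transfected HepG2 liver cells after 24 h dosing. Induced reporter RNA was detected by RT-PCR/capillary electrophoresis fluorescence, analysed in the positive direction against DMSO.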

[11] = BSK_3C_TissueFactor: BioMAP Diversity Plus: 3C Assay for Tissue Factor Biomarker Activity (AID 2282997); details: BioMAP 3C HUVEC, tissue factor biomarker readout; actives raise or lower the signal
Outline: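 In this endothelial system, HUVEC are treated for 24 h and Tissue Factor is assessed by ELISA, normalised to DMSO.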

[12] = BSK_3C_uPAR: BioMAP Diversity Plus: 3C Assay for Urokinase-type plasminogen activator receptor (uPAR) Biomarker Activity (AID 2282998); details: BioMAP 3C HUVEC, uPAR biomarker ELISA; actives raise or lower the signal
Outline: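 ELISA readout of uPAR on human vascular endothelium (umbilical vein primary cells), taken 24 h after chemical dosing. Increases and decreases are both fitted relative to DMSO vehicle.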

[13] = BSK_3C_VCAM1: BioMAP Diversity Plus: 3C Assay for Vascular cell adhesion molecule 1 (VCAM1) Biomarker Activity (AID 2282999); details: BioMAP 3C HUVEC, VCAM1 ELISA, cytokine-stimulated; actives raise or lower the signal
Outline: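 HUVEC primary cells, 24 h compound exposure; VCAM-1 by ELISA; gain/loss of signal fitted bidirectionally vs DMSO baseline.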

[14] = BSK_4H_Eotaxin3: BioMAP Diversity Plus: 4H Assay for Eotaxin 3 Biomarker Activity (AID 2283000); details: primary human endothelial cells (HUVEC); actives raise or lower the signal;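 further: CCL26 protein level quantified by ELISA in parallel with SRB cytotoxicity check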
Outline: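 ELISA quantitation of CCL26 (Eotaxin-3) protein from chemically dosed human vascular endothelial cells at 24 h; increases and decreases both scored relative to DMSO-treated baseline.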

[15] = read-out: Intercellular Adhesion Molecule 1 (ICAM1), ICAM1 (gene 3383); assay: BSK_3C_ICAM1: BioMAP Diversity Plus: 3C Assay for Intercellular Adhesion Molecule 1 (ICAM1) Biomarker Activity (AID 2283003); details: primary human endothelial cells (HUVEC); actives raise or lower the signal
Outline: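 Chemicals are dosed onto primary human umbilical vein endothelium (3C system). After 24 h, ICAM-1 is measured by ELISA, and responses are fitted bidirectionally relative to DMSO.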

[16] = BSK_3C_Proliferation: Cell Proliferation Assessment in the BioMAP Diversity Plus: 3C Assay (AID 2283006); details: primary human endothelial cells (HUVEC);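 on AC50: potency may reflect either rise or fall in cell number versus DMSO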
Outline: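 Cells (human umbilical vein endothelial, sub-confluent) receive test chemical; after 48 h they are fixed in 10% trichloroacetic acid, stained with 0.1% SRB and read at 560 nm. Activity is referenced to DMSO, fitting increases and decreases.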

[17] = target: human Retinoic Acid Receptor beta (RARb), RARB (gene 5915) (UniProt P10826); assay: ATG_RARb_TRANS: Attagene TRANS-FACTORIAL HepG2 Assay for human Retinoic Acid Receptor beta (AID 2283004; active means hit-call score of the fitted dose curve at least 0.9, where 1 is the maximum)
human Retinoic Acid Receptor beta (RARb), RARB (gene 5915), sequence (P10826 whole entry, looked up, the tested form may be a part): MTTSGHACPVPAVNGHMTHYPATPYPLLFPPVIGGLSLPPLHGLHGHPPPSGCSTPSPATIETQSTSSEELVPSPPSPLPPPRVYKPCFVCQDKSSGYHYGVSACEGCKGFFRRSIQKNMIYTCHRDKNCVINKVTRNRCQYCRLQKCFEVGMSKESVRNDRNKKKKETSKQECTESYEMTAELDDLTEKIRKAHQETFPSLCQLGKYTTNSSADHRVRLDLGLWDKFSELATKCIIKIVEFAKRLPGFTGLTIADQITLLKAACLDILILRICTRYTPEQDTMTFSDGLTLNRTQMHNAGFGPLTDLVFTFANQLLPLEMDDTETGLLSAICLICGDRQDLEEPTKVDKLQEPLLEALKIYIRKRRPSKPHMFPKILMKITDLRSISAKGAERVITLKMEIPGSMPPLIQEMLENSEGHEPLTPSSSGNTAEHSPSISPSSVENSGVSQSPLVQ
Outline: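 Fluorescent capillary-electrophoresis detection of GAL4-UAS reporter mRNA defines the endpoint, with induction over DMSO-treated wells scored as activity. Transiently transfected human hepatoma HepG2 cells expressing exogenous NR–Gal4 proteins are exposed to test chemicals for 24 h.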

[18] = target: human Peroxisome Proliferator-activated Receptor alpha (PPARa), PPARA (gene 5465) (UniProt Q07869); assay: ATG_PPARa_TRANS: Attagene TRANS-FACTORIAL HepG2 Assay for human Peroxisome Proliferator-activated Receptor alpha (PPARa) (AID 2283001; active means hit-call score of the fitted dose curve at least 0.9, where 1 is the maximum)
human Peroxisome Proliferator-activated Receptor alpha (PPARa), PPARA (gene 5465), sequence (Q07869 whole entry, looked up): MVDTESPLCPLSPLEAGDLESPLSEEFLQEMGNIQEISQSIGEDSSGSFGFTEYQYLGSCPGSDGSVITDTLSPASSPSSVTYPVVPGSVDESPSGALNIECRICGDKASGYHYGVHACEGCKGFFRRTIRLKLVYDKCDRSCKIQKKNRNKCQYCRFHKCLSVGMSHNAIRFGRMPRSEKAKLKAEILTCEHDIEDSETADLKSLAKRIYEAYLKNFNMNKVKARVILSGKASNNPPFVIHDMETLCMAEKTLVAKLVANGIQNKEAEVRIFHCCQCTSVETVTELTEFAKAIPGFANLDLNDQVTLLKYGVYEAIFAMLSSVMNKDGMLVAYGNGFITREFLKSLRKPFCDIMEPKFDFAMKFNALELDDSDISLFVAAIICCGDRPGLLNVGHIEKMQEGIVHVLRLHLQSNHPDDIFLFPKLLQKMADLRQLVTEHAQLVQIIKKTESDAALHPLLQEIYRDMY
Outline: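 HepG2, transient MRTU transfection, 24 h treatment. RT-PCR → FAM labelling → capillary electrophoresis. Fit vs DMSO, positive direction.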

[19] = target: Retinoic acid receptor alpha (Homo sapiens) (UniProt P10276); assay: ATG_RARa_TRANS: Attagene TRANS-FACTORIAL HepG2 Assay for human Retinoic Acid Receptor alpha (RARa) (AID 2283005; active means hit-call score of the fitted dose curve at least 0.9, where 1 is the maximum)
Retinoic acid receptor alpha (Homo sapiens), sequence (P10276 whole entry, looked up, the tested form may be a part): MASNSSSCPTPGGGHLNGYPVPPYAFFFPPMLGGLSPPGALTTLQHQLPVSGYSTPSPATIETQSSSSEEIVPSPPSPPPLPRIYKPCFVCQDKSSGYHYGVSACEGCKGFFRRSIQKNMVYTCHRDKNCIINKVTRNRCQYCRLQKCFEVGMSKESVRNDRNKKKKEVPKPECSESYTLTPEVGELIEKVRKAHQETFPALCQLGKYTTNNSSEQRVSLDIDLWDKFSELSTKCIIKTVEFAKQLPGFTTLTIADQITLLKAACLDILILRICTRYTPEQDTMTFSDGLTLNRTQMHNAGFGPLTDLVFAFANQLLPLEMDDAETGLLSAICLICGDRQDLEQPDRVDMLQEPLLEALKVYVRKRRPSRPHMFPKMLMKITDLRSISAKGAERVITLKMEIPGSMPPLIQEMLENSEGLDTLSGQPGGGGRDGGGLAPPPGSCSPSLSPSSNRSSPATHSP
Outline: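 HepG2 transiently transfected with multiplex GAL4-UAS reporter units including a human RARa–GAL4 chimera; 24 h compound exposure. Reporter mRNA quantified by RT-PCR, 6-FAM labeling and capillary electrophoresis; gain of signal versus DMSO.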

Measured: AC50

COc1cccc2c1C(=O)c1c(O)c3c(c(O)c1C2=O)C[C@@](O)(C(=O)CO)C[C@@H]3O[C@H]1C[C@H](N)[C@H](O)[C@H](C)O1
inactive: [1] | [7] | [8] | [9] | [10]
active: [2] 2.48 µM | [3] 0.653 µM | [4] 1.56 µM | [5] 0.719 µM | [6] 2.24 µM

CNCc1cc(F)ccc1Oc1ccc(Cl)c(Cl)c1
active: [11] 12.5 µM | [12] 30.9 µM | [16] 23.9 µM
not listed: [17] | [18] | [19]
inactive: all other assays above

COc1cc(C=O)ccc1O
not listed: [8] | [9] | [10] | [17] | [18] | [19]
inactive: all other assays above

Cc1ccc(N(C)C)cc1
not listed: [8] | [10] | [17] | [18] | [19]
inactive: all other assays above

CC(C)c1ccc(C(=O)N=C(N)N)cc1S(C)(=O)=O
not listed: [10] | [18] | [19]
inactive: all other assays above

O=C(N[C@@H](Cc1ccccc1)[C@@H](O)C(=O)N1C[C@@H](O)[C@@H](O)C1)c1cc2cc(Cl)ccc2[nH]1
active: [4] 91.9 µM
not listed: [10] | [17] | [18] | [19]
inactive: all other assays above

COc1ccc2c(c1)c(CC(=O)O)c(C)n2C(=O)c1ccc(Cl)cc1
not listed: [3] | [8] | [10] | [17] | [19]
inactive: all other assays above

O=C(O)CCCCC(=O)O
not listed: [7] | [8] | [9] | [10] | [17] | [18] | [19]
inactive: all other assays above

Cc1nc(C)nc(N2C[C@@H](C)N(c3ccnc([C@@H](C)O)n3)[C@@H](C)C2)n1
active: [12] 12.9 µM | [9] 82.4 µM
not listed: [7] | [8] | [17] | [18] | [19]
inactive: all other assays above

Nc1ccc2c(c1)C(=O)c1ccccc1C2=O
active: [4] 3.98 µM | [12] 6.96 µM | [8] 21 µM
not listed: [7] | [10] | [18] | [19]
inactive: all other assays above

Nc1nc(N)c2nc(CNc3ccc(C(=O)N[C@@H](CCC(=O)O)C(=O)O)cc3)cnc2n1
not listed: [8] | [9] | [18]
inactive: all other assays above

O=[N+]([O-])C(CO)(CO)CO
not listed: [7] | [9] | [10] | [18] | [19]
inactive: all other assays above

CC1(C)NC(=O)NC1=O
not listed: [8] | [10] | [17] | [18]
inactive: all other assays above
